ChEMBL document CHEMBL1961873, “Compounds: GSK PKIS; Assays: Nanosyn kinase panel” (2012)

Columns and labels:
[1] = target: T1, Tyrosine-protein kinase receptor TYRO3 (Homo sapiens) (UniProt Q06418); details: at 1 µM
T1 sequence (whole entry): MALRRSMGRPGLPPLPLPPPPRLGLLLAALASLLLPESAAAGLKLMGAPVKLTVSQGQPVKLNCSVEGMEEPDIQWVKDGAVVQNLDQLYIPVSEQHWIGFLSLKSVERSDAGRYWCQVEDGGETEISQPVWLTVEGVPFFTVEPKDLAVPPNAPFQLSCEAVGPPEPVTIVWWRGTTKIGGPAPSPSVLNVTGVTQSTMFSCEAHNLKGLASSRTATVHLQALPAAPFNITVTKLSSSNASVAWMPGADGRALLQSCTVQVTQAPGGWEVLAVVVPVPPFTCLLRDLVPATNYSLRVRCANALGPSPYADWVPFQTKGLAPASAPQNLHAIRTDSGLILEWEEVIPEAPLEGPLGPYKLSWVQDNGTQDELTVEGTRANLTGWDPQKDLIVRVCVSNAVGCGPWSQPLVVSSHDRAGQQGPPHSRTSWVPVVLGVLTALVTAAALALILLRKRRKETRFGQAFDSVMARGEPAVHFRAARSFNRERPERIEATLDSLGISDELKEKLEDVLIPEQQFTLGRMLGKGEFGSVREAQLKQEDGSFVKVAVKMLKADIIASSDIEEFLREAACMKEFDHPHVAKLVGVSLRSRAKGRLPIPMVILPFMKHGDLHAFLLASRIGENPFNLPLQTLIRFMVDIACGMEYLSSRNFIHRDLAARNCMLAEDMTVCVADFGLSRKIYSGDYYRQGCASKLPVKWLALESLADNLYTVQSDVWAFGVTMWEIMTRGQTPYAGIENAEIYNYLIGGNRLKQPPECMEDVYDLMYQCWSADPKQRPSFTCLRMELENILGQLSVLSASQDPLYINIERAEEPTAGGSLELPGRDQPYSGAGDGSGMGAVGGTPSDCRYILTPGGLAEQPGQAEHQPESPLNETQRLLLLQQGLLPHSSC

[2] = target: Tyrosine-protein kinase Yes (Homo sapiens) (UniProt P07947); details: at 0.1 µM
[3] = target: Tyrosine-protein kinase Yes (Homo sapiens) (UniProt P07947); details: at 1 µM
[4] = target: T2, Tyrosine-protein kinase ZAP-70 (Homo sapiens) (UniProt P43403); details: at 1 µM
T2 sequence (whole entry): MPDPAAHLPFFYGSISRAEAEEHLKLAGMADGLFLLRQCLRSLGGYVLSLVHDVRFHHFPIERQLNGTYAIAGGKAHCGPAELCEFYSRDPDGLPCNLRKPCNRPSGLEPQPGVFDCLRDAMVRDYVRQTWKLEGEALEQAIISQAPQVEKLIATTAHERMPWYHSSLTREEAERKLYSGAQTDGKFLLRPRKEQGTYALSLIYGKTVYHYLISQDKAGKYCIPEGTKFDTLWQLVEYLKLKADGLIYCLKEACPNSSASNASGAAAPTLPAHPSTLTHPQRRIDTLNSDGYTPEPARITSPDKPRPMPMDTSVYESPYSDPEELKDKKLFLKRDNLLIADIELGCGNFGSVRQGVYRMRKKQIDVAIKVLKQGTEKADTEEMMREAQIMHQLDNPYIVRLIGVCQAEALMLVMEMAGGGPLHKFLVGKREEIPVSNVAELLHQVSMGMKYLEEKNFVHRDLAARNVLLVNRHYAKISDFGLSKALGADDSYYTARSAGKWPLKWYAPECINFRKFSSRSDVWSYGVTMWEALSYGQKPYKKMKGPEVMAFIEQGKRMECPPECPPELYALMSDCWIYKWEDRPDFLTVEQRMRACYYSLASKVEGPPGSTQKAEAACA

[5] = target: Serine/threonine-protein kinase B-raf (Homo sapiens) (UniProt P15056); details: at 0.1 µM
[6] = target: Serine/threonine-protein kinase B-raf (Homo sapiens) (UniProt P15056); details: at 1 µM
[7] = test system: Serine/threonine-protein kinase B-raf (Homo sapiens), P15056 [V600E]; details: at 0.1 µM
[8] = test system: Serine/threonine-protein kinase B-raf (Homo sapiens), P15056 [V600E]; details: at 1 µM
[9] = target: RAF proto-oncogene serine/threonine-protein kinase (Homo sapiens) (UniProt P04049); details: at 0.1 µM
[10] = target: RAF proto-oncogene serine/threonine-protein kinase (Homo sapiens) (UniProt P04049); details: at 1 µM
[11] = target: T3, Interleukin-1 receptor-associated kinase 4 (Homo sapiens) (UniProt Q9NWZ3); details: at 0.1 µM
T3 sequence (whole entry): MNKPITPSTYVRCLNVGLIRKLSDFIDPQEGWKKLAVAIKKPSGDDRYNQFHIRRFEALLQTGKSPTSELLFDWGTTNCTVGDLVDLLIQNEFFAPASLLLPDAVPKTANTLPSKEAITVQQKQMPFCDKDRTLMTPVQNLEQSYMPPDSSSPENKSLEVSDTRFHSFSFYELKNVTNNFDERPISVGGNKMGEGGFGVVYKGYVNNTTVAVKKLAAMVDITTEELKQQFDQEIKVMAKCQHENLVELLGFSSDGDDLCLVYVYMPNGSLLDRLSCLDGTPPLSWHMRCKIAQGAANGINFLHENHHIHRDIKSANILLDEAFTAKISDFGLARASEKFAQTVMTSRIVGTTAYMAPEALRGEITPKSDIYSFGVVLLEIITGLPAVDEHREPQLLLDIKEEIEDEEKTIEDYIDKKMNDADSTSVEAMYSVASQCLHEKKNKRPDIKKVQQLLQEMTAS

[12] = target: T3, Interleukin-1 receptor-associated kinase 4 (Homo sapiens); details: at 1 µM
[13] = target: Leucine-rich repeat serine/threonine-protein kinase 2 (Homo sapiens) (UniProt Q5S007); details: at 0.1 µM
[14] = target: Leucine-rich repeat serine/threonine-protein kinase 2 (Homo sapiens) (UniProt Q5S007); details: at 1 µM
[15] = test system: Leucine-rich repeat serine/threonine-protein kinase 2 (Homo sapiens), Q5S007 [G2019S]; details: at 0.1 µM
[16] = test system: Leucine-rich repeat serine/threonine-protein kinase 2 (Homo sapiens), Q5S007 [G2019S]; details: at 1 µM
[17] = target: T2, Tyrosine-protein kinase ZAP-70 (Homo sapiens); details: at 0.1 µM

Sequence of Serine/threonine-protein kinase B-raf (Homo sapiens), P15056 [V600E] (P15056 whole entry V600E): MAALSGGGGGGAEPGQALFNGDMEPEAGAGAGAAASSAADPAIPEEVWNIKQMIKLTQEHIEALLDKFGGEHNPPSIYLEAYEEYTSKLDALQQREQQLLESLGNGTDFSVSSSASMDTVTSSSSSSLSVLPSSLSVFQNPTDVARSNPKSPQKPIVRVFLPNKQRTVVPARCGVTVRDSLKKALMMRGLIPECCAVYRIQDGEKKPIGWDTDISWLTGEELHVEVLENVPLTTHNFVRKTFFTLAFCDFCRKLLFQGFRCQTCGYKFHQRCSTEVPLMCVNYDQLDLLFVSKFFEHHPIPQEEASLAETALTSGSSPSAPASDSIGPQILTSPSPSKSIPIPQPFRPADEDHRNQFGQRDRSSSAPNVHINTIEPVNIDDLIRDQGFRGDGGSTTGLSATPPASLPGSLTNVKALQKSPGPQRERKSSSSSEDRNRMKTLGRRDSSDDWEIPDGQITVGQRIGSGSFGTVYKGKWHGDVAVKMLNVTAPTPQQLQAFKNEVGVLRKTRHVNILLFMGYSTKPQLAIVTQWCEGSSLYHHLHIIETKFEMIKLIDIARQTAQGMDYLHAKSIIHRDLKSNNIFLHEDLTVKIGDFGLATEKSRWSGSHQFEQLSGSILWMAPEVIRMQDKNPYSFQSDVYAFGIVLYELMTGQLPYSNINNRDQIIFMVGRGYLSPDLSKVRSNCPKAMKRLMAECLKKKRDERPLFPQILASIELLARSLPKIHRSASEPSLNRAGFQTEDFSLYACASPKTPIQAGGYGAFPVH
Sequence of RAF proto-oncogene serine/threonine-protein kinase (Homo sapiens) (P04049 whole entry): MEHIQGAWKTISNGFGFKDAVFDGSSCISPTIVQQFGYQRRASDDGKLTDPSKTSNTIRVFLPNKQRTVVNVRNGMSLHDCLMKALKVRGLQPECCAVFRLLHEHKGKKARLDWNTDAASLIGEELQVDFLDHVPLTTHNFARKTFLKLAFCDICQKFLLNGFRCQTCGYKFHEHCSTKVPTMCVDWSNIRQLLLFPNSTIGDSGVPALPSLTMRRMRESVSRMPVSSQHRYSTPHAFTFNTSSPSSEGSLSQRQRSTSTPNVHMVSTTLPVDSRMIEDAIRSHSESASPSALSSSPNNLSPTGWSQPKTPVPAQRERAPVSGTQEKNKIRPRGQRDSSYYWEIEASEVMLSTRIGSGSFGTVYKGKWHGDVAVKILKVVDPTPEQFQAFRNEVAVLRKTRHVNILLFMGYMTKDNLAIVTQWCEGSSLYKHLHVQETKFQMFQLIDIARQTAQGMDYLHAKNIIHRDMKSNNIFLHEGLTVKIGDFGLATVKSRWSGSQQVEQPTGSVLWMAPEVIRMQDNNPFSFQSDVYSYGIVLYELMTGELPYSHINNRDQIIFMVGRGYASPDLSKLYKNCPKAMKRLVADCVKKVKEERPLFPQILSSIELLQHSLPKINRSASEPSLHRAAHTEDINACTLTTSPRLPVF
Sequence of Leucine-rich repeat serine/threonine-protein kinase 2 (Homo sapiens), Q5S007 [G2019S] (Q5S007 whole entry G2019S): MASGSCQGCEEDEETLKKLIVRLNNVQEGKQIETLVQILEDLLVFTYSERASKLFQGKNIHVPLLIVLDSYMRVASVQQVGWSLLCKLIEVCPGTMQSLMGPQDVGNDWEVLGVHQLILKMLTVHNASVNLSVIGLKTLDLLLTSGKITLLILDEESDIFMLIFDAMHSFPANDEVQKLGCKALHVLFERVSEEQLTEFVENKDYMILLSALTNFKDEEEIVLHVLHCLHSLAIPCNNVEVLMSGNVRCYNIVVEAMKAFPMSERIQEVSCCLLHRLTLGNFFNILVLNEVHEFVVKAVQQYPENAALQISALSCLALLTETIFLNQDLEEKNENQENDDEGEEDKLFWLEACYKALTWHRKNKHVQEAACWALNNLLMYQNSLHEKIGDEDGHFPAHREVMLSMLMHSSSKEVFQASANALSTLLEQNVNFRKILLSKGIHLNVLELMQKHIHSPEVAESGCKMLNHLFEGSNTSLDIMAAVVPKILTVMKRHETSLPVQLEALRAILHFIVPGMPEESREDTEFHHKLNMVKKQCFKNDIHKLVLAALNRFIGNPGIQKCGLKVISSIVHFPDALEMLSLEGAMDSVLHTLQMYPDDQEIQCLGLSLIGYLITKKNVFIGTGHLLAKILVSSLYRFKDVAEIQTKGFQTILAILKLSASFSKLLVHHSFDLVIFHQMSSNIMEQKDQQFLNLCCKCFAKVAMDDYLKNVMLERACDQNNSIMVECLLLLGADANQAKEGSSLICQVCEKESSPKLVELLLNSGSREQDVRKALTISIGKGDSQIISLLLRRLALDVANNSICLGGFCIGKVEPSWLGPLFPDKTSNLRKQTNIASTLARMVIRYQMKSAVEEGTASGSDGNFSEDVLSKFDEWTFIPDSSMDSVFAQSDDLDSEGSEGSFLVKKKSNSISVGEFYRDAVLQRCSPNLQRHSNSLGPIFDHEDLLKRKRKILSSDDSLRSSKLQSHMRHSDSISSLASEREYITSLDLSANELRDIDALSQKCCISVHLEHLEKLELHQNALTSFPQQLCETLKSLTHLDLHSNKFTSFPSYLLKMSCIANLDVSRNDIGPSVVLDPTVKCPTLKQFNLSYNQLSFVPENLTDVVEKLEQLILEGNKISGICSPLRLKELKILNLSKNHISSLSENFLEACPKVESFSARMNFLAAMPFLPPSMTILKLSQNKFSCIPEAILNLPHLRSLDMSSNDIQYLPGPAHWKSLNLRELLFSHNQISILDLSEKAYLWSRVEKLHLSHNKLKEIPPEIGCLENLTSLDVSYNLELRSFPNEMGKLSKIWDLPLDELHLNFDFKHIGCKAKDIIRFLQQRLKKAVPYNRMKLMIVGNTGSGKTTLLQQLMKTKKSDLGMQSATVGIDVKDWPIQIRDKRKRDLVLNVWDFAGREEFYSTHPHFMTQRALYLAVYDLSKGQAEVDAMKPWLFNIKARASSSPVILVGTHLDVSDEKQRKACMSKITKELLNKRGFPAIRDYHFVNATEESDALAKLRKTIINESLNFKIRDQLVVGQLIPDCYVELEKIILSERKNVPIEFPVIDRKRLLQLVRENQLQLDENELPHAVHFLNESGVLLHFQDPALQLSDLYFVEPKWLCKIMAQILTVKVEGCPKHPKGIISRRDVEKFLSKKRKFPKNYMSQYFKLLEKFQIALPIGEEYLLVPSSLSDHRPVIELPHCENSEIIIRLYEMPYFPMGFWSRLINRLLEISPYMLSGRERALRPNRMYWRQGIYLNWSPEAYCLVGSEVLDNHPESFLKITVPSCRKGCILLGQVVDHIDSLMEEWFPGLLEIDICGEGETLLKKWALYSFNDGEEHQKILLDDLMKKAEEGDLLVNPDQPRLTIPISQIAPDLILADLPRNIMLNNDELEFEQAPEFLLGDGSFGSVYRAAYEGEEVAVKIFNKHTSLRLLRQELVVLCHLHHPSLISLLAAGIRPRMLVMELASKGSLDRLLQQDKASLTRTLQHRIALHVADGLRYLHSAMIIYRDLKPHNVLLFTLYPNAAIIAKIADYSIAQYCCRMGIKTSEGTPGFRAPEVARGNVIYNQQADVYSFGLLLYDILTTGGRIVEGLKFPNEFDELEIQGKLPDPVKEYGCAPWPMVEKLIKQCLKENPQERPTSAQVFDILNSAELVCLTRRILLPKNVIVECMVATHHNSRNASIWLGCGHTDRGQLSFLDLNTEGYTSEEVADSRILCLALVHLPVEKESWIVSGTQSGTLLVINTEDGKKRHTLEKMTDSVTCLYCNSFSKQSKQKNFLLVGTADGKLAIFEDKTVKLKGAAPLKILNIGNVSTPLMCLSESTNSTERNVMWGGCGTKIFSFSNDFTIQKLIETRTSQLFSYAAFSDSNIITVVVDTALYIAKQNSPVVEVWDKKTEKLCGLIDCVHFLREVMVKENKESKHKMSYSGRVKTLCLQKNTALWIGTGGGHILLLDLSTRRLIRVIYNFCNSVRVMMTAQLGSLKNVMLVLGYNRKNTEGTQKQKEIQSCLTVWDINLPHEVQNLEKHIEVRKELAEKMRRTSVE
Sequence of Tyrosine-protein kinase Yes (Homo sapiens) (P07947 2-543 limits assumed): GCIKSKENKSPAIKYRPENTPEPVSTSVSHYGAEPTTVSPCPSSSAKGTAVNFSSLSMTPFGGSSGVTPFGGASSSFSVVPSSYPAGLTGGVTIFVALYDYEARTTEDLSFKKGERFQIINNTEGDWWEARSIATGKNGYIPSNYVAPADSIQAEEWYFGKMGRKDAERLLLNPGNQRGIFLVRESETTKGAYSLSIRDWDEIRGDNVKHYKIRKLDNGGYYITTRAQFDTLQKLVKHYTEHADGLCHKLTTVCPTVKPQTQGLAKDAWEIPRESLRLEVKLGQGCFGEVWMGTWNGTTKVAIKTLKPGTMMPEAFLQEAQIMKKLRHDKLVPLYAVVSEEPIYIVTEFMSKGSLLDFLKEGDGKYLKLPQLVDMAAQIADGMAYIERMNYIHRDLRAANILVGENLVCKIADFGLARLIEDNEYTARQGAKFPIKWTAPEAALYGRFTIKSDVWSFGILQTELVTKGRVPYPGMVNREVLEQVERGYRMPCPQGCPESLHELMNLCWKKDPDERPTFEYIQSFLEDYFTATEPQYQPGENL
Sequence of Serine/threonine-protein kinase B-raf (Homo sapiens) (P15056 whole entry): as the sequence (P15056 whole entry V600E) above, with E600V counted along it
Sequence of Leucine-rich repeat serine/threonine-protein kinase 2 (Homo sapiens) (Q5S007 whole entry): as the sequence (Q5S007 whole entry G2019S) above, with S2019G counted along it

SMILES	inhibition [1]	inhibition [2]	inhibition [3]	inhibition [4]	inhibition [5]	inhibition [6]	inhibition [7]	inhibition [8]	inhibition [9]	inhibition [10]	inhibition [11]	inhibition [12]	inhibition [13]	inhibition [14]	inhibition [15]	inhibition [16]	inhibition [17]
NCc1ccc(-n2c(-c3nonc3N)nc3cnccc32)cc1	3.1%	0.26%	3.43%	6.32%	7.22%	9.93%	8.7%	8.53%	8.42%	3.91%	-0.81%	2.35%	17.2%	53.5%	22%	54.1%	–
Fc1ccc(-c2ncn(C3CCNCC3)c2-c2ccnc(Oc3ccc4c(c3)OCO4)n2)cc1	3.42%	3.41%	3.52%	-6.92%	7.39%	12.7%	6.25%	8.22%	1.31%	-0.17%	2.54%	2.7%	5.57%	11.2%	6.45%	10.9%	0.26%
NC(=O)c1ccc(Oc2nccc(-c3c(-c4ccc(F)cc4)ncn3C3CCNCC3)n2)cc1	4.62%	4.3%	4.13%	4.42%	7.51%	10.8%	4.69%	5.64%	3.18%	0.88%	2.75%	3.85%	0.29%	5.49%	3.7%	7.46%	2.59%
COc1cc(Nc2ncc3c(C)nc(-c4cccc(Oc5ccccc5)c4)n3n2)cc(OC)c1OC	5.32%	-0.14%	7.34%	-1.81%	3.08%	12.2%	2.54%	11.4%	2.2%	-0.45%	-1.6%	0.83%	11.7%	18.3%	13.8%	47.3%	1.87%
Clc1ccc(CNc2nccc(-c3cnn4ncccc34)n2)cc1	2.27%	-0.37%	-1.15%	-0.35%	0.05%	3.64%	0.12%	2.83%	1.36%	-1.19%	-1.73%	2.1%	1.21%	14%	1.24%	13%	–
Fc1ccc(-c2ncn(CCCN3CCOCC3)c2-c2ccncc2)cc1	-1.64%	-0.25%	-0.03%	3.14%	0.29%	1.33%	0.73%	0.78%	-0.34%	-5.69%	3.04%	-0.71%	0.7%	3.28%	1.27%	4.28%	3.48%
CCN(CC)Cc1ccc(Nc2nccc(-c3cnn4ncccc34)n2)cc1	18.2%	4.42%	22.5%	-4.19%	7.03%	17.7%	4.68%	14%	0.49%	1.56%	1.17%	3.85%	-6.19%	8.65%	0.1%	19%	-3.68%
COc1cc2ncn(-c3cc(OCCc4ccccc4)c(C(N)=O)s3)c2cc1OC	0.83%	1.03%	4.7%	0.59%	3.24%	3.36%	3.25%	3.42%	0.38%	-9.47%	2.95%	0.72%	4.52%	10.8%	6.42%	32.5%	0.43%
c1ccc(-c2n[nH]cc2-c2ccnc(-c3ccc(OCCN4CCOCC4)cc3)c2)nc1	-0.82%	-1.99%	2.34%	0.13%	-2.91%	-2.83%	-4.04%	-1.12%	-0.28%	0.21%	2.23%	0.43%	11%	8.18%	6.06%	13.7%	5%
CN(c1ccc(NC(=O)Nc2c(Cl)cccc2Cl)cc1)c1ccnc(Nc2cccc(CS(C)(=O)=O)c2)n1	17.4%	17.6%	28.2%	9.82%	1.79%	4.11%	2.49%	5.8%	0.7%	1.82%	0.17%	1.26%	12.2%	15.4%	9.38%	20.4%	4.97%
NC(=O)Cc1ccccc1Oc1nccc(-c2c(-c3ccc(F)cc3)ncn2C2CCNCC2)n1	-0.3%	1.2%	2.44%	-4.81%	3.8%	6.06%	3.3%	4.77%	-0.15%	-7.05%	3.72%	1.16%	6.61%	2.56%	6.11%	8.33%	2.88%
Cc1ccc(C(=O)NC2CCC2)cc1-c1ccc(C(=O)NCC2CC2)cc1	1.69%	1.57%	0.45%	3.75%	3.33%	2.03%	3.91%	3.62%	-1.45%	-1.36%	3.77%	1.51%	2.63%	2.18%	2.78%	5.64%	3.05%
O=C(Nc1n[nH]c2cc(-c3ccccc3)ccc12)C1CC1	16.1%	1.86%	5.44%	1.7%	7.16%	6.29%	6.47%	6.53%	-0.71%	1.41%	2.36%	2.04%	2.57%	6.05%	3.85%	7.95%	4.16%
O=C(NCC1CC1)c1ccc(-c2cccc(C(=O)NC3CC3)c2)cc1	0.81%	-0.02%	-2.38%	1.3%	3.46%	3.07%	1.59%	1.43%	5.36%	7.69%	-3.46%	0.85%	3.26%	6.31%	1.46%	5.03%	1.15%
Nc1nccc(-c2c(-c3ccc(F)cc3)ncn2C2CCC(O)CC2)n1 (stereo not drawn)	2.9%	5.1%	40%	1.54%	-2.22%	-1.06%	-3.35%	-2.66%	-4.81%	-9.19%	-0.79%	-1%	-0.71%	0.86%	1.56%	4.03%	-8.32%
